Most compounds without a hit are left out; they make up all but 0.86% or so of the library.
AmpC inh no detg – qHTS Inhibitors of AmpC Beta-Lactamase (assay without detergent); hit rate 0.52% among 330,000; AID 485341, 2010; Potency, µM (doses to about 57.1 µM), without a hit: at the highest dose activity change, negative = inhibition, usual class: inhibitors; P00811; AmpC nitrocefin hydrolysis, absorbance 480 nm, 0.0001% Triton;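 note: potency is the fitted concentration of half-maximal effect; plate controls were no compound for no effect and no enzyme for full effect; nearly all actives have a fitted effect of over 20% in size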
Target sequence (P00811 whole entry, looked up): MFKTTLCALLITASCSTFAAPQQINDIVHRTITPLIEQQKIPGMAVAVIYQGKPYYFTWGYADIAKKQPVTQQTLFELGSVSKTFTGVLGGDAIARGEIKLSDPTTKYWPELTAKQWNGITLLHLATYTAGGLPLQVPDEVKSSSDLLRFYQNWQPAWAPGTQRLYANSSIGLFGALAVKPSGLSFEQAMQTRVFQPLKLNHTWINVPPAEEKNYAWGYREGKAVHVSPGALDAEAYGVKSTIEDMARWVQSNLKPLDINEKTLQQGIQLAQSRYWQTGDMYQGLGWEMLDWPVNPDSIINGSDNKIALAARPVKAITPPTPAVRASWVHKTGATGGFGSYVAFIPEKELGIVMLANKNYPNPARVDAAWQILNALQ
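AmpC (5.3 nM in the dispensed reagent) in 20 mM phosphate pH 7.0 with 0.01% (detergent screen) or 0.0001% Triton X-100 was preincubated with compounds for 15 min at room temperature. Nitrocefin was then added from an 800 uM solution, and hydrolysis was followed at 480 nm.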
AMA1 RON2 block – qHTS for Inhibitors of AMA1-RON; Towards Development of Antimalarial Drug Lead: Primary Screen. Plasmodium falciparum AMA1 (3D7) - RON2 peptide interaction. hit rate 0.2% among 360,000. Potency, µM (doses to about 58.2 µM), inactives show at the highest dose activity change, negative = inhibition, actives largely listed as inhibitors. AlphaScreen AMA1-biotinylated RON2 peptide binding;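 note: potency is the fitted concentration of half-maximal effect; 0% = vehicle wells and -100% = peptide control; nearly all actives have a fitted effect of over 45% in size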
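AMA1 (3D7) with his tag at 25 nM final met compounds first, then biotinylated RON2 peptide at 25 nM; detection used donor plus acceptor beads, 10 µg/mL apiece, read by AlphaScreen after 30 min at room temperature.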
AmpC detergent – qHTS Inhibitors of AmpC Beta-Lactamase (assay with detergent) | Potency, µM (doses to about 114 µM), inactives show top-dose activity change, negative = inhibition, hits mostly inhibitors | P00811 | AmpC hydrolysis of nitrocefin, absorbance 480 nm, 0.01% Triton | hit rate 0.041% among 370,000;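 note: potency is the fitted concentration of half-maximal effect; 0% = no-compound wells and -100% = no-enzyme wells; nearly all actives have a fitted effect of over 25% in size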
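AmpC (5.3 nM in the dispensed reagent) in 20 mM phosphate pH 7.0 with 0.01% (detergent screen) or 0.0001% Triton X-100 was preincubated with compounds for 15 min at room temperature. Nitrocefin was then added from an 800 uM solution, and hydrolysis was followed at 480 nm.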
NS1 function inh – qHTS Assay for Inhibitors of Influenza NS1 Protein Function; Potency, µM (highest dose often 46.1 µM), inactives show top-dose activity, positive = more growth; hit rate 0.4% among 270,000; calls by dose curve; note: potency is the fitted concentration of half-maximal effect; actives are rising curves; nearly all actives have a fitted effect of over 50% in size
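Growth recovery, yeast-based: influenza A NS1 expressed in S. cerevisiae causes slow growth, and suppressors are detected by OD600. The parent strain without NS1 is used as positive control.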
NS1 inh valid – Assay for Inhibitors of Influenza NS1 Protein Function: Hit Validation; 1,400 tested, under 10 active; influenza NS1 function cell assay, 15-point titration; shares compounds with NS1 function inh; activity change, negative = inhibition, % at 32.9 µM; calls by dose curve; note: 0% is about no effect
The depositor's hits bear a star; ? = inconclusive; / = no result given. Unless noted, calls come from the whole dose curve; as a rule, active = well fitted curve in the direction sought with a large enough effect; inconclusive = small, poorly fitted or top-dose-only effect, or another doubt; inactive = no such curve, though single readings can be large; an effect the other way counts as inactive or inconclusive.

SMILES	AmpC inh no detg	AMA1 RON2 block	AmpC detergent	NS1 function inh	others
C[C@@H](C(=O)Nc1ccc2ccccc2c1)[C@H]1C[C@]1(C)[C@H](NS(=O)(=O)c1ccccc1)c1ccccc1	-27%	-4%	?	11µM*	NS1 inh valid=6
Cc1cc(C(=O)N/N=C/c2cn[nH]c2-c2ccccc2)cs1	-46%	-3%	7%	19%
Cc1nc2nc(SCC(=O)NCCc3ccc(Cl)cc3)nn2c(C)c1Cc1ccccc1	/	/	-2%	/
COC(=O)[C@@]1(Cc2ccc(F)cc2)[C@H]2c3cc(C(=O)N4CCCC4)n(CCc4ccc(O)c(O)c4)c3C[C@H]2CN1C(=O)c1ccccc1	273%	/	?	8.9µM*	NS1 inh valid=4
Cc1cc2cc(NC(=O)c3ccco3)ccc2[nH]1	-3%	-11%	6%	2.5µM*	NS1 inh valid=?
COc1ccc(Cn2c3nc4ccccc4nc3c3c(=O)n(Cc4ccco4)cnc32)cc1	0%	/	0%	8.9µM*
CC(=O)Nc1nc(C)c(-c2csc(Nc3ccc(O)cc3)n2)s1	?	15%	-3%	3.2µM*	NS1 inh valid=18
C[n+]1c(-c2ccccc2)cc2c(=Cc3ccccc3)c3ccccc3n21	/	16µM*	/	/
Cc1cccc(NC(=O)CCCCCN2C(=O)c3ccccc3C2=O)n1	7.1µM*	2%	4%	-2%
COc1ccccc1NS(=O)(=O)c1ccc(C)c(NC(=O)c2ccc(S(=O)(=O)N3CCCCCC3)cc2)c1	-22%	0%	2%	20µM*	NS1 inh valid=7
CN(Cc1ccco1)C(=O)C1CCN(c2nnc(-n3cccc3)s2)CC1	47%	8%	?	-1%
Cc1cc(NC(=O)c2ccccc2)ncc1NC(=O)c1ccco1	-3%	-11%	-1%	?	NS1 inh valid=-23
O=C(Cc1ccsc1-c1ccccc1)NO	-17%	-2%	5%	?	NS1 inh valid=8
COc1ccccc1-c1c(-c2ccc(OCC(=O)NN)cc2O)n[nH]c1C(F)(F)F	12%	50%	4%	?
CCC1Oc2ccc(C)cc2N(CC(=O)NCCCN2CCCCC2C)C1=O (stereo not given)	21%	5%	2%	?	NS1 inh valid=-19
CCOC(=O)c1cc(OC(=O)c2cccc(C)c2)n(-c2ccccc2)n1	/	/	16%	/
CCC(C)COC(c1ccccc1)(c1ccccc1)C(Oc1nc(C)cc(C)n1)C(=O)O (stereo not given)	-12%	-8%	0%	?
CCc1ccc(/C=C2\CN(CC)Cc3c2nc2ccccc2c3C(=O)O)cc1	54%	1%	-8%	3.5µM*	NS1 inh valid=-15
O=C(CSc1nc2nn(-c3ccccc3)c(=O)c-2c2n1CCCCC2)Nc1ccc(F)c(F)c1	10µM*	-9%	/	/
FC(F)(F)c1ccccc1NC(=S)Nn1cnnc1	-34%	25%	3%	-44%
Cc1nn(C)c(C)c1CCNC(=O)Nc1cccc(Cl)c1C	/	/	8%	/
Cc1ccc(NC(=O)CCC(=O)N/N=C/c2coc3ccccc3c2=O)cc1	-9%	74%	-6%	5.6µM*	NS1 inh valid=-18
COc1ccc(NC(=S)NCCC(c2ccccc2)c2ccccc2)c(OC)c1	-35%	46%	?	11µM*	NS1 inh valid=?
Cc1cc(C)c2sc(NNC(=O)c3ccc(S(=O)(=O)N4CCc5ccccc5C4)cc3)nc2c1	3.5µM*	38%	-19%	11µM*	NS1 inh valid=6
CCCN1C(=O)/C(=C2/C=Cc3ccccc3N2CC)SC1=S	-21%	3.2µM*	3%	/
SMILES	AmpC inh no detg	AMA1 RON2 block	AmpC detergent	NS1 function inh	others
S=c1[nH]nc(Nc2cccc3ccccc23)s1	28µM*	45%	-6%	5%
COc1cc(Cl)ccc1OCc1cc(C(=O)N2CCCCC2c2cccnc2)no1 (stereo not given)	81%	1%	?	3.2µM*	NS1 inh valid=?
CN(C)C(CNC(=O)c1cc(Br)ccc1Cl)c1ccco1 (stereo not given)	2%	-12%	-6%	2µM*	NS1 inh valid=-15
Nc1cc(=O)[nH]n1C1CCN(c2ccccc2)CC1	-4%	-18%	7%	14µM*	NS1 inh valid=27
CN1OC2C(=O)N(c3ccccc3)C(=O)C2C1c1ccc(F)cc1 (stereo not given)	67%	11%	0%	?	NS1 inh valid=12
COc1ccc2c(c1)C(c1ccccc1)=NNC(c1ccco1)=N2	0%	18%	-9%	?	NS1 inh valid=-15
CCc1nnc(SCC(=O)Nc2ccc(F)cc2)o1	-10%	9%	5%	-4%
COC(=O)c1c(NC(=O)CN2C(=O)c3ccccc3C2=O)sc(Cc2ccc3c(c2)OCO3)c1C	-59%	5%	?	10µM*	NS1 inh valid=-37
CCN(CC)CCCC(C)Nc1c2ccc(Cl)cc2nc2ccc(OC)cc12 (stereo not given)	-10%	/	-3%	-40%
CC(C)(C)NC(=O)CN(C(=O)c1snc(C(=O)NC2CCCCC2)c1N)c1ccccc1F	24%	7%	-10%	3.2µM*	NS1 inh valid=-24
CCNc1nc(NCC)n2c(SCC(=O)O)nnc2n1	-19%	-9%	4%	10µM*	NS1 inh valid=8
COc1ccc(/C=N/NC(=O)c2ccc3ccccc3c2)cc1OS(=O)(=O)c1ccc(NC(C)=O)cc1	-17%	10%	-3%	10µM*	NS1 inh valid=24
O=C(O)CSc1nnc(-c2cc3ccccc3o2)n1-c1ccccc1	-23%	7%	?	?	NS1 inh valid=3
COc1ccc(C(=O)c2[nH]c(N)c(C(=O)NCCc3c[nH]c4ccccc34)c2-c2ccc(Br)cc2)cc1	/	59%	/	/
Cc1nnc(NC(=O)CCCCCN2C(=O)C3C4C=CC(C4)C3C2=O)s1 (stereo not given)	6.3µM*	-5%	?	-1%
Cc1cnc(NC(=O)CN(C)S(=O)(=O)c2ccc(Cl)cc2)s1	-20%	18%	-9%	7.9µM*	NS1 inh valid=5
O=C(NCc1cccs1)c1ccc(-c2ccc(F)c(F)c2)c2ccoc12	/	13%	/	/
Cc1ccc(-n2c(Cn3c(C)nc4ccccc43)n[nH]c2=S)cc1	4%	10%	6%	?	NS1 inh valid=22
O=S(=O)(c1ccccc1)c1cccc(S(=O)(=O)N2CCCCC2)c1	19%	5%	6%	2µM*	NS1 inh valid=-12
CS(=O)(=O)c1ccc(C(=O)OCC(=O)N(CCc2ccccc2)Cc2ccccc2)cc1	58%	3%	-13%	/
CCOC(=O)c1ccc(NC(=O)NNS(=O)(=O)c2cc(OC)ccc2OC)cc1	-4%	20%	6%	8%
CCOC(=O)c1ccc(N2C(=O)c3n[nH]c(C)c3C2c2ccc(OC)cc2OC)cc1 (stereo not given)	29%	5%	-2%	5µM*	NS1 inh valid=-9
O=C(OCc1ccc(Br)cc1F)c1cc2ccccc2oc1=O	-9%	15%	-1%	-8%
O=C(CSc1nnnn1Cc1ccccc1)c1ccc(F)cc1	-31%	1%	-12%	7.9µM*	NS1 inh valid=25
O=C1NC(=Nc2ccccc2)S/C1=C\C=C\c1ccco1	14µM*	-1%	-2%	4.5µM*	NS1 inh valid=?
O=C(Nc1nnc(SCc2ccc(F)cc2)s1)C1Cc2ccccc2CN1C(=O)c1ccco1 (stereo not given)	-36%	58%	0%	7.9µM*	NS1 inh valid=6

Screens from PubChem.
